Only some compounds are listed: those with a hit (about 3.8% of all), similar ones and a draw of the others.
HepG2 viability: counter-screen for TGF-b inhibitors: cytotoxicity in HepG2 cells; HepG2 CAGA-GFP viability, ATP luminescence, 18 h; Potency, µM (doses to about 46.1 µM), inactives show top-dose activity change, negative = cytotoxicity, most hits filed as cytotoxic; 0.76% of 410,000 active
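HepG2 CAGA-GFP cells (1000/well, DMEM with 1% FBS) received compound, then TGF-beta at 500 pg/mL final, and were incubated 18 hours at 37 degrees C. Viability was read by CellTiter-Glo luminescence. Media-only wells were set as complete cell-killing and DMSO as no toxicity.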
ATXN2 expr inh: ATXN2 expression inhibition. HEK-293 ATXN2-luciferase reporter, luminescence, 24 h. Potency, µM (top dose mostly 57 µM), for inactives: at the top dose activity change, negative = inhibition, most hits filed as inhibitors. 0.72% of 360,000 active. AID 1745845; also: % is scaled to controls: 0 for no effect and ±100 for the full control effect; nearly all actives have a fitted effect of over 55% in size
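qHTS (up to 57 uM final) was run with 24 h compound exposure of reporter cells at 37 °C. Each well was multiplexed: SteadyGlo luminescence measured ATXN2-luciferase expression after a fluorogenic Gly-Phe-AFC viability readout (25 uM final).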
ATXN viability: reduces viability in counter-screen for ATXN expression inhibitors. S2 cells (HEK-293 line with an ATXN2-luciferase reporter) viability, CellTiter-Fluor protease fluorescence, 24 h. AID 651635. Potency, µM (series often up to 56.7 µM), most hits filed as cytotoxic. 0.49% of 400,000 active; also: nearly all actives have a fitted effect of over 40% in size
A549 viability: kills or reduces viability of A549 cells in Nrf2 counter-screen; A549 ARE-Fluc cells, CellTiter-Fluor viability, 18-24 h; Potency, µM (titrated, usually from 46 µM), for inactives: top-dose activity change, negative = cytotoxicity, most hits filed as inhibitors; 0.16% of 390,000 active; AID 504648; also: % is scaled to controls: 0 for no effect and ±100 for the full control effect
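A549 ARE-Fluc cells in 5% FBS OPTI-MEM, 5000 cells/well, rested 2 h then exposed to compounds in concentration-response for 18-24 h at 37 °C. Viability by CellTiter-Fluor fluorescence (Ex 405/Em 525) after 30 min; luciferase luminescence (BugLite, 15 min, RT) read afterwards.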
TGFb SMAD3 inh: blocks TGF-b signaling; HepG2 CAGA-GFP TGF-b/SMAD3 reporter, GFP fluorescence, 18 h; TGF-beta stimulated, 500 pg/mL final; Potency, µM (titrated, usually from 46.1 µM), for inactives: at the highest dose activity, negative = inhibition, most hits filed as inhibitors; 1.2% of 410,000 active; AID 588855; also: % is scaled to controls: 0 for no effect and ±100 for the full control effect; nearly all actives have a fitted effect of over 65% in size
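TGF-beta reporter screen: HEPG2 CAGA-GFP, 1% FBS, 500 pg/mL TGF-beta final, 18 h; per-cell GFP summed per well; curves fitted and categorized by class.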
Nrf2 inh: Nrf2 pathway inhibition | 2.1% of 360,000 active | Potency, µM (doses to about 46 µM), inactives show at the highest dose activity change, negative = inhibition, hits mostly inhibitors | A549 ARE-Fluc reporter, luciferase luminescence, 18-24 h; also: % is scaled to controls: 0 for no effect and ±100 for the full control effect; nearly all actives have a fitted effect of over 60% in size
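A549 ARE_Fluc cells (5000/well, 5% FBS OPTI-MEM) pre-incubated 2 h, then treated with compounds 18-24 h at 37C/5% CO2 in concentration-response. CellTiter-Fluor viability read first; BugLite luciferase luminescence after 15 min at room temperature gives Nrf2 activity.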
* = called active by the depositor; i = inactive; ? = inconclusive; · = no result given; [ ] = dose if it differs, or a comment. Calls follow the shape of the dose curve; as a rule, active = well fitted curve in the direction sought with a large enough effect; inconclusive = small, poorly fitted or top-dose-only effect, or another doubt; inactive = no such curve, though single readings can be large; an effect the other way counts as inactive or inconclusive. Potency is read from the fitted curve at half-maximal effect.

SMILES	HepG2 viability	ATXN2 expr inh	ATXN viability	A549 viability	TGFb SMAD3 inh	Nrf2 inh
CCOC(=O)c1c(C)n(Cc2ccccc2)c2ccc(OCC(O)CNC(C)(C)C)cc12 (configuration not stated)	18µM*	14µM*	·	-4%	?	-26%
COC1C(C)OC(OC2CC(C)(O)Cc3cc4c(c(O)c32)C(=O)c2c(O)cc3c(c2C4=O)OC2OC3(C)C(O)C(N(C)C)C2O)C(OC)C1(C)OC (configuration not stated)	30%	?	?	?	2µM*	?
C[C@@H]1CC[C@@]2(OC1)O[C@H]1C[C@H]3[C@@H]4CC=C5C[C@@H](O[C@@H]6O[C@H](CO)[C@@H](O[C@@H]7O[C@@H](C)[C@H](O)[C@@H](O)[C@@H]7O)[C@H](O)[C@@H]6O[C@@H]6O[C@@H](C)[C@H](O)[C@@H](O)[C@@H]6O)CC[C@]5(C)[C@@H]4CC[C@]3(C)[C@@H]1[C@H]2C	·	12µM*	·	·	·	·
CCOc1ccc(Nc2c(S(=O)(=O)c3ccc(C)cc3)cnc3ccc(F)cc23)cc1	-33%	8%	i	-11%	-15%	?
CC(C)Oc1ccc(CNC(=O)Oc2ccccc2)cc1	-21%	?	?	-1%	-21%	2%
CCN1CCC2(CC1)NC(=O)c1ccccc1O2	0%	·	i	0%	-4%	8%
COc1ccc(-n2nnnc2C(c2ccccc2)N2CCC3(CC2)C(=O)NCN3c2ccccc2)cc1 (configuration not stated)	3%	-38%	?	·	?	·
O=C(c1cncc(Br)c1)N1CCN(S(=O)(=O)c2ccc3ccccc3c2)CC1	2%	9%	i	1%	-24%	?
CNc1ccc2nc3ccccc3[n+](C)c2c1	-1%	·	10µM*	7.3µM*	-8%	6.5µM*
Cc1ccc(-n2nc(C)c3c2NC(=O)CSC3c2ccc(O)cc2)cc1Cl (configuration not stated)	-13%	0%	?	7%	-26%	?
O=c1[nH]/c(=C\c2ccc(N(CCCl)CCCl)cc2)c(=O)[nH]/c1=C\c1ccc(N(CCCl)CCCl)cc1	-14%	·	·	·	29%	·
COc1ccc(CCNc2nccn(-c3ccc(C)c(C)c3)c2=O)cc1OC	-21%	0%	?	-19%	?	?
Cn1c(=O)n(C)c2cc(CNCCc3ccccc3F)ccc21	-3%	-9%	i	-10%	-2%	-17%
Nc1c(C(=O)NCc2ccco2)c2nc3ccccc3nc2n1Cc1ccccc1	-53%	·	·	?	11µM*	-6%
c1ccc2nc3ccccc3nc2c1	-12%	6%	i	?	0%	21µM*
O=C1NC(=O)C(=Cc2ccc(-c3ccc(Cl)cc3)o2)C(=O)N1	-29%	?	28µM*	-13%	?	?
CN1C(=O)/C(=C/c2cccn2-c2ccc3ccccc3c2)C(=O)NC1=S	-51%	?	·	?	16µM*	·
NC(N)=N/N=C/c1cn(-c2ccccc2)nc1-c1cccs1	11µM*	·	·	2%	?	-23%
O=C1NC(=O)N(c2ccccc2)C(=O)/C1=C/c1ccc(Sc2ccccc2)o1	-4%	25µM*	?	-6%	23%	·
O=c1cccc2n1CC1CC2CN(Cc2cccc(Cl)c2Cl)C1 (configuration not stated)	-28%	0%	i	-4%	-23%	21µM*
CC(c1nccs1)N(C)C(=O)c1cn(Cc2cccc3ccccc23)nn1 (configuration not stated)	-10%	45%	i	1%	-4%	?
CC(C)(C)NC[C@H](O)c1cc(Cl)c(N)c(Cl)c1	·	·	i	·	·	·
COC(=O)C1=C(c2ccc(F)cc2OCc2ccccc2)C[C@@H]2CC[C@H]1N2C(=O)NC1Cc2ccccc2C1	-12%	-22%	i	-17%	-21%	16µM*
Cc1ccc(-n2ncc(C(=O)N3CCN(c4ccc(Cl)cc4)CC3)c2C2CCN(C(=O)OC(C)(C)C)CC2)c(C)c1	-14%	-9%	i	-28%	-8%	15µM*
C[C@@H]1CN([C@@H](C)CO)C(=O)c2c(c3ccccc3n2C)-c2ccccc2CO[C@H]1CN(C)C(=O)[C@H](C)c1ccccc1	-35%	?	?	·	?	·
SMILES	HepG2 viability	ATXN2 expr inh	ATXN viability	A549 viability	TGFb SMAD3 inh	Nrf2 inh
O=C(Nc1nc(-c2ccccc2)c(-c2ccccc2)s1)c1ccc(S(=O)(=O)N(CCCl)CCCl)cc1	4%	8%	i	-2%	1%	6%
C=CC[C@H](CC(=O)N(CCO)Cc1ccccc1)C(=O)NC[C@H](OC(=O)[C@@H](CC=C)CC(=O)OC(C)(C)C)c1ccccc1	-20%	?	25µM*	?	?	18µM*
Cc1ccc(C(=O)c2cn(CC(=O)Nc3ccc(C(C)C)cc3)c3nc(C)ccc3c2=O)cc1	3%	-2%	?	9%	8%	18%
Cc1cc(C(=O)Nc2ccc(CC(=O)O)cc2)c(C)o1	9%	-5%	i	4%	-2%	5.2µM*
COc1cc(C)c(CNCCc2c[nH]c3ccccc23)cc1C	11µM*	·	?	-3%	?	-2%
O=c1[nH]c2ccccc2n1C1CCN(C(c2cc3ccccc3o2)c2nnnn2-c2ccc3c(c2)OCCO3)CC1 (configuration not stated)	-15%	13µM*	?	·	-21%	·
Cc1cccc(CN2CCCC(C(=O)c3cccc(OC(C)C)c3)C2)n1 (configuration not stated)	-52%	·	32µM*	-3%	?	-19%
COC(=O)C1=C(c2ccccc2OCc2ccccc2)C[C@@H]2CC[C@H]1N2C(=O)NCc1ccc(F)cc1	1%	?	?	?	?	23µM*
CCCCn1nnnc1C(c1ccc(OC)cc1)N1CCC2(CC1)C(=O)NCN2c1ccccc1 (configuration not stated)	-36%	-24%	?	·	?	·
Cn1nc(-c2ccc(C(=O)Nc3ccc(OC(F)(F)F)cc3)cc2)c2ccccc2c1=O	-20%	-33%	?	-3%	?	·
COc1ccc2c(c1)CCc1c(C(=O)Nc3c(C)nn(Cc4ccccc4C)c3C)noc1-2	-30%	0%	?	-6%	13µM*	18µM*
Cc1ccc(CNC(=O)CCCn2c(=O)c3sccc3n(CC(=O)Nc3c(C)cccc3C)c2=O)cc1	3%	·	·	-3%	1%	-20%
CCCNC(=O)C(Cc1ccc(C(F)(F)P(=O)(OCC)OCC)cc1)NC(=O)c1ccc(C#N)cc1 (configuration not stated)	-46%	2%	i	5%	-29%	-8%
O=Cc1c(C(=O)O)n(Cc2ccccc2F)c2ccccc12	19%	-12%	i	-16%	14%	-3%
CCc1ccc(-n2c(=O)c3sc4ccccc4c3n(CC(=O)NC3CCCC3)c2=O)cc1	-2%	0%	?	1%	1%	14%
O=C(NC1CCCCCC1)c1ccc[nH]c1=S	2%	23%	i	0%	?	7%
COC(=O)C1=C(c2ccccc2OCc2ccccc2)C[C@@H]2CC[C@H]1N2C(=O)NCc1ccc(C(C)(C)C)cc1	-5%	-17%	?	-12%	-11%	21µM*
